# Shiga inhibitor – Shiga toxin inhibition; inhibition, % at 38.7 µM; 290,000 compounds, 9.2% hits; Vero cells, Shiga toxin protein synthesis inhibition reporter; in the data active means inhibition mostly above about 28%, no sharp cut-off; inactive means mostly below about 43%; further: 0% is about no effect
# Pf growth 48h – inhibits P. falciparum growth in the first generation, 48 h; AID 504832; Potency, µM (top dose mostly 28.7 µM), inactives show at the top dose activity change, negative = inhibition, most hits filed as inhibitors; P. falciparum luciferase growth in erythrocytes, 48 h; 310,000 compounds, 5.9% hits; further: potency means the concentration at half of the fitted maximal effect; on the % scale 0 is the no-effect control and ±100 the full control effect
#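 Luciferase-expressing parasites in RBCs, 2% Hct / 0.1% parasitemia final; RPMI 1640 + 0.5% Albumax; 37 C, 5% CO2, one generation; luminescence read-out, lower signal = inhibition.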
# Pf growth 96h – P. falciparum growth inhibition at 96 hour, primary screen for plastid delayed-death inhibitors. P. falciparum luciferase reporter growth, 96 h. Potency, µM (highest dose often 28.7 µM), without a hit: at the highest dose activity change, negative = inhibition, usual class: inhibitors. 320,000 compounds, 6.9% hits; further: potency means the concentration at half of the fitted maximal effect; on the % scale 0 is the no-effect control and ±100 the full control effect
#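 Parasite growth measured via integrated firefly luciferase reporter in P. falciparum. Infected erythrocytes at 2% hematocrit, 0.05% parasitemia final were treated 96 hours at 37 C under 5% CO2, and luminescence was read.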
# SARS PLP yeast – SARS-CoV PLP inhibition in yeast. 330,000 compounds, 0.19% hits. Potency, µM (titrated, usually from 32.9 µM), for the others: at the top dose activity, positive = growth rescue, most hits filed as activators. S. cerevisiae expressing SARS-CoV PLpro, growth rescue; calls by dose curve; further: potency means the concentration at half of the fitted maximal effect; 0% is about no effect; nearly all actives have a fitted effect of over 55% in size
# AMA1 RON2 block – AMA1-RON2 (P. falciparum) interaction inhibition; AlphaScreen AMA1-biotinylated RON2 peptide binding; Potency, µM (highest dose often 58.2 µM), for the others: at the top dose activity change, negative = inhibition, usual class: inhibitors; 360,000 compounds, 0.2% hits;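 further: potency means the concentration at half of the fitted maximal effect; 0% = vehicle wells and -100% = peptide control; nearly all actives have a fitted effect of over 45% in size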
#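 AMA1 (3D7) with his tag at 25 nM final met compounds first, then biotinylated RON2 peptide at 25 nM; detection used donor plus acceptor beads, 10 µg/mL apiece, read by AlphaScreen after 30 min at room temperature.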
# Cycloheximide cs – affects cycloheximide protein synthesis inhibition readout, counter-screen; max response, %; AID 2314; cell reporter, cycloheximide protein synthesis inhibition counterscreen; 300,000 compounds, 12% hits; in the data active means max response mostly above about 13%, no sharp cut-off; inactive means mostly below about 14%; further: read at 38.3 µM for the half of the compounds with a filed dose; 0% is about no effect
# * = called active by the depositor; ? = inconclusive; . = no result shown; [ ] = dose if it differs, or a comment. An excerpt weighted towards active compounds, which were near 19% of everything screened. Unless noted, the call rests on the fitted dose curve; in most records, active means well fitted curve in the direction sought with a large enough effect; inconclusive means small, poorly fitted or top-dose-only effect, or another doubt; inactive means no such curve, though single readings can be large; an effect the other way counts as inactive or inconclusive.
SMILES,Shiga inhibitor,Pf growth 48h,Pf growth 96h,SARS PLP yeast,AMA1 RON2 block,Cycloheximide cs
COc1ccc(S(=O)(=O)N2CCN(c3ccccc3F)CC2)cc1-c1noc(C)n1,24,.,.,.,.,15
CCc1c(C)sc(NC(=S)Nc2cccnc2)c1C(=O)OC,22*,28%,10%,0%,75%,-2
CN1c2ccccc2-c2ccccc2S1(=O)=O,.,.,.,.,-1%,.
Cc1nc(NC(=O)COc2ccc(Cl)cc2)sc1C(=O)N(C)C,-18,46%,-5%,9%,.,-1
CCOC(=O)c1c(NC(=O)CCN2C(=O)c3ccccc3C2=O)sc(C(=O)OC(C)C)c1C,4,2%,?,-11%,-1%,1
C/C(=N\NC(=O)c1ccccc1O)c1c(O)n(Cc2ccccc2)c(=O)[nH]c1=O,51,43%,63%,4%,39%,25*
N#C/C(=C\c1c[nH]c2ccccc12)C(=O)NCC1CCCO1 (stereo not drawn),54*,42%,51%,0%,-8%,31*
C=CCN(C#N)c1nc(OC)nc(N2CCCC2)n1,-19,?,54%,-5%,-15%,2
COc1ccc(-c2noc(N3CCCC(C(=O)Nc4ccc(C(C)=O)cc4)C3)n2)cc1 (stereo not drawn),31,?,?,-1%,10%,28*
O=C(c1cc2sccc2n1Cc1ccc(F)cc1)N1CCCc2ccccc21,47,9.3µM*,?,-14%,0%,1
COC(=O)[C@@H](Cc1ccccc1)NC(=O)Cn1cnc2c(SC)nc(N)nc21,.,.,.,3%,-2%,.
O=C(O)c1ccc(/C=N/NC(=O)c2ccc3c(c2)OCCO3)cc1,22,-30%,?,7%,0%,21*
CCNc1nc(NC(C)(C)C)nc(SC(C(C)=O)C(C)=O)n1,8,-10%,.,-8%,86%,-3
CCN(CC)CCn1c2c(c(SCC(=O)Nc3cccc4ccccc34)nc1=O)CCCC2,.,?,-14%,.,6%,.
CCOc1ccc2nc(SC3CC(=O)N(c4ccccc4)C3=O)sc2c1 (stereo not drawn),-19,102%,43%,-2%,29%,10
O=C(COC(=O)CNS(=O)(=O)c1cc(C(F)(F)F)ccc1Cl)NC1CC1,.,.,.,-2%,17%,.
COc1ccc(OC)c(NC(=O)COc2coc(CN3CCCc4ccccc43)cc2=O)c1,.,10µM*,?,-1%,-4%,.
COc1ccc(CCNC(=O)C2CC(c3cccc([N+](=O)[O-])c3)=NO2)cc1 (stereo not drawn),160*,25%,-12%,6%,-7%,47*
COc1ccc(NC(=S)N2CCN(C(c3ccccc3)c3ccccc3)CC2)c(OC)c1,-5,5.2µM*,72%,-2%,-20%,0
Cn1cccc1-c1nc2ccc(NC(=O)c3ccccc3)cc2[nH]1,36*,17%,81%,-10%,-7%,20*
Cc1ccc(S(=O)(=O)N2CCN(C(=O)CCCOc3ccc(Cl)cc3C)CC2)cc1,.,?,?,4%,-7%,.
CCCc1nc2ccc(NC(C)=O)cc2c(=O)n1Cc1cccc(Cl)c1,0,?,2%,0%,-9%,-3
CCOc1cccc(CN2CCCC(CNC(=O)c3cccc(OC)c3OC)C2)c1 (stereo not drawn),-12,?,?,-6%,15%,-1
CCOC(=O)c1c(-c2ccccc2)csc1NC(=S)NC,-16,10%,16%,7%,75%,-1
O=C(O)/C=C/c1cnn(-c2ccccc2)c1,26,191%,381%,0%,11%,21*
Cc1cc(C)n(C(=O)CSc2nc3ccccc3o2)n1,12,11%,?,12%,1%,18*
Cc1cc(C)c(C(=O)CC(=O)c2ccccc2Cl)c(O)c1,22,24%[0.00184 µM],?,-8%,49%,22*
Cc1ccc(NC(=O)C2CCN(S(=O)(=O)c3ccc4c(c3)OCCO4)CC2)nc1,.,?,6%,5%,-5%,.
O=C(NCCc1ccccc1)c1ccncc1,95*,124%,.,?,.,32*
Clc1ccccc1Oc1cnc2ccccc2n1,22,2.6µM*,-21%,4%,27%,16

# Screens deposited in PubChem BioAssay by National Center for Advancing Translational Sciences (NCATS).
